This is a sample that favours compounds with a hit; in the whole collection about 5.1% have one here.
Tau fluor counter: counter-screen for tau fibril formation inhibitors; tau K18 P301L Alexa594 fluorescence, heparin fibrillization; Potency, µM (series often up to 57.7 µM); actives 0.93% (n = 280,000); also: nearly all actives have a fitted effect of over 55% in size
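Human tau K18 P301L (15 uM unlabeled, 0.24 uM Alexa 594-labeled) in 100 mM sodium acetate pH 7 with 20 uM heparin, 6 hr at 37 C. ThT 30 uM added, 1 hr ambient; Alexa 594 FP and total fluorescence read at 555/632 nm.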
Tau fibril ThT: blocks human tau fibril formation measured by thioflavin T. actives 2.1% (n = 270,000). recombinant tau K18 P301L, heparin-induced fibrillization, ThT fluorescence. P10636. Potency, µM (top dose mostly 57.4 µM), usual class: inhibitors; also: nearly all actives have a fitted effect of over 55% in size
Target sequence (P10636 561-689 P618L limits assumed): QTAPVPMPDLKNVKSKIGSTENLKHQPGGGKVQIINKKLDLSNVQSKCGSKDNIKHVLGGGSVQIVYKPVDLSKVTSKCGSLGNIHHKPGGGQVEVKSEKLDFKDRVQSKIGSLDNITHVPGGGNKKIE
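Fibril formation assay: tau K18 P301L at 15 uM with trace Alexa 594 label, heparin inducer 20 uM, pH 7 sodium acetate buffer, 37 C for 6 hr; endpoint ThT signal.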
JMJD2E inh: inhibitors of human JMJD2E histone demethylase; B2RXH2; AID 2147; actives 1.6% (n = 230,000); Potency, µM (doses to about 57.1 µM), most hits filed as inhibitors; JMJD2E catalytic domain, FDH-coupled NADH fluorescence (FDH is formaldehyde dehydrogenase); also: nearly all actives have a fitted effect of over 50% in size
PNC inhibitor: blocks assembly of the perinucleolar compartment; PC3M PTB-GFP, PNC prevalence imaging, 16 h; stronger effect = lower value; activity change (PNC), negative = inhibition, % at 10 µM; actives 3.1% (n = 140,000); AID 2417;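 active = readout at or below -70, meaning at least 70% loss of cells showing the perinucleolar compartment, a nuclear body marking cancer cells; inconclusive = readout between -30 and a set limit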
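Compounds are pinned in duplicate onto adhered PC3M cells stably expressing GFP-tagged PTB and incubated 16 h at 37 C. Cells are then fixed, nuclei stained with Hoechst, and PNC-positive cells counted.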
Tau fibril FP: tau fibrillization inhibition (FP); Potency, µM (top dose mostly 57.7 µM), hits mostly inhibitors; P10636; K18 P301L tau heparin fibrillization, Alexa594 FP, 6 h; AID 1468; actives 0.39% (n = 280,000); also: nearly all actives have a fitted effect of over 55% in size
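FP of Alexa 594-tau after heparin (20 uM) induction. Substrate: human K18 P301L, 15 uM unlabeled, 0.24 uM labeled. Buffer 100 mM sodium acetate pH 7. 6 hr, 37 C.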
NPSR antagonist: antagonists of human neuropeptide S receptor cAMP signaling | AID 1461 | actives 1% (n = 220,000) | Q6W5P4 | CHO-NPSR cells, cAMP TR-FRET, antagonist mode | Potency, µM (doses to about 38.3 µM), actives largely listed as inhibitors; also: nearly all actives have a fitted effect of over 50% in size
Target sequence (Q6W5P4 whole entry, looked up): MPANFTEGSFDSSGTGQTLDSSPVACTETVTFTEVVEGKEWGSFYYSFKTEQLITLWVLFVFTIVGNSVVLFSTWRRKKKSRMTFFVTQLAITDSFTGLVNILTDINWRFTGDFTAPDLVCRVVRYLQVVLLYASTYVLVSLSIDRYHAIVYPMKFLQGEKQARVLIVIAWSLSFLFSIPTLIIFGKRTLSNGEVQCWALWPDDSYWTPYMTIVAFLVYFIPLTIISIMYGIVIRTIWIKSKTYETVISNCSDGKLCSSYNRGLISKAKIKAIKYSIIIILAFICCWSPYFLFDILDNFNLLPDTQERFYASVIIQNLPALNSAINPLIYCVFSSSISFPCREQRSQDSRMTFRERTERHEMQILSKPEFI
Each line names hits and unclear results; the compound was inactive in the other large screens; [ ] = dose if it differs, or a comment. Unless noted, calls follow the shape of the dose curve; as a rule, active = well fitted curve in the direction sought with a large enough effect; inconclusive = small, poorly fitted or top-dose-only effect, or another doubt; inactive = no such curve, though single readings can be large; an effect the other way counts as inactive or inconclusive.

COc1ccc(OC)c(NC(=O)C2CCCN(S(=O)(=O)c3ccc4[nH]c(=O)ccc4c3)C2)c1 (centres undefined)	Tau fluor counter inconclusive (no result: JMJD2E inh, PNC inhibitor, NPSR antagonist)
CCOC(=O)C1CCN(S(=O)(=O)c2ccc(C(C)=O)cc2)CC1	PNC inhibitor -100
Cc1ccc(NC(=S)NNC(=O)c2ccc(N3CCOCC3)c([N+](=O)[O-])c2)cc1Cl	Tau fluor counter inconclusive, Tau fibril ThT 11.2µM, Tau fibril FP inconclusive
CCOc1ccccc1C1CC(c2ccc(Br)cc2)Nc2nc(N)nn21 (centres undefined)	PNC inhibitor -114
CCOC(=O)C1=C(C)NC(C)=C(C(=O)OCC)C1c1cc2ccc(C)cc2[nH]c1=O	JMJD2E inh inconclusive, PNC inhibitor -111
Cc1ccc(S(=O)(=O)N2CCCc3cc(NS(=O)(=O)c4cc(F)ccc4F)ccc32)cc1	Tau fluor counter inconclusive (no result: JMJD2E inh, PNC inhibitor, NPSR antagonist)
O=C(COCc1nc2ccccc2c(=O)[nH]1)NCC1CCCCC1	PNC inhibitor -100
CCCN1C2=NCCN2c2ccccc21	none
CCOC(=O)c1ccc(NC(=O)CCC(=O)N2CCSc3ccccc32)cc1	Tau fluor counter inconclusive (no result: JMJD2E inh, PNC inhibitor, NPSR antagonist)
CN(C)c1ccc(NC(=S)NC(=O)/C=C/c2ccc(Cl)cc2)cc1	Tau fluor counter inconclusive, Tau fibril ThT 10µM
CC(C)(C)c1ccc(C(=O)Nc2ccc(C=C(C#N)C#N)cc2)cc1	Tau fibril ThT inconclusive, JMJD2E inh 11µM, PNC inhibitor -134, Tau fibril FP inconclusive
Cc1[nH][nH]c(=O)c1C(c1ccc(-c2cccc(C(=O)O)c2)o1)c1c(C)[nH][nH]c1=O	Tau fibril ThT 14µM, Tau fibril FP inconclusive (no result: PNC inhibitor)
COC(=O)c1ccc(NC(=O)c2c(NCc3cccc(F)c3)sc3c2CCCC3)cc1	Tau fluor counter inconclusive, Tau fibril ThT inconclusive (no result: JMJD2E inh, PNC inhibitor, NPSR antagonist)
COc1ccc(-c2nc3ccccc3n2Cc2ccc(Cl)cc2)cc1	none (no result: JMJD2E inh, PNC inhibitor, NPSR antagonist)
O=C(CC1Sc2ncnn2C1=O)Nc1ccc(Br)cc1 (centres undefined)	Tau fibril ThT inconclusive, JMJD2E inh 2.2µM
CCC(=O)Nc1ccc(CC)cc1-c1nc2ccccc2n(CC(=O)Nc2cccc(OC)c2)c1=O	Tau fibril ThT inconclusive, Tau fibril FP inconclusive (no result: JMJD2E inh, PNC inhibitor, NPSR antagonist)
CC(C)n1c(O)c(/C=C2\C=Nc3ccccc32)sc1=Nc1ccccc1	Tau fluor counter inconclusive, PNC inhibitor inconclusive
CCOC(=O)Cn1c(=O)oc2cc(S(=O)(=O)Nc3cc(Cl)ccc3OC)ccc21	PNC inhibitor -97
O=C(O)c1ccc(N=Nc2c(O)[nH]c3ccccc23)cc1	Tau fibril ThT 16µM, NPSR antagonist inconclusive (no result: PNC inhibitor)
CSc1nnc(Cn2c(=O)sc3ccccc32)n1-c1ccccc1	PNC inhibitor -106
Cc1nn2c(NCc3ccccn3)cc(C(C)C)nc2c1-c1ccccc1	Tau fluor counter inconclusive, Tau fibril ThT inconclusive, JMJD2E inh inconclusive, NPSR antagonist inconclusive (no result: PNC inhibitor)
Brc1ccc2nc(SCCOc3ccccc3)[nH]c2c1	Tau fluor counter 14µM[quencher], Tau fibril ThT inconclusive, Tau fibril FP 28µM (no result: JMJD2E inh, PNC inhibitor, NPSR antagonist)
Oc1ccc(Nc2nc(-c3cccs3)cs2)cc1	Tau fluor counter 11µM[quencher], Tau fibril ThT inconclusive
CC1(C)CC(=O)C2=C(C1)NC1=C(C(=O)c3ccccc31)C2c1ccccc1 (centres undefined)	Tau fluor counter inconclusive, Tau fibril ThT inconclusive
COc1cccc(NC(=O)Cn2c(=O)n(-c3ccc(Cl)cc3)c(=O)c3oc4ccccc4c32)c1	Tau fibril ThT inconclusive (no result: JMJD2E inh, PNC inhibitor, NPSR antagonist)
Fc1ccc2[nH]c3c(N4CCN(c5ccccc5)CC4)ncnc3c2c1	Tau fluor counter 25.1µM[quencher], Tau fibril ThT inconclusive, JMJD2E inh inconclusive, PNC inhibitor -126.1, NPSR antagonist inconclusive
CCCn1c(SCC(O)c2cccc(OC)c2)nc2ccccc21 (centres undefined)	none (no result: JMJD2E inh, PNC inhibitor, NPSR antagonist)
CCC(C)n1c(=O)c2sccc2n2c(CCCC(=O)N3CCN(c4ccccc4)CC3)nnc12 (centres undefined)	none (no result: JMJD2E inh, PNC inhibitor, NPSR antagonist)
Cn1nc(CC(=O)Nc2ncc(Br)s2)c2ccccc2c1=O	PNC inhibitor -119
COc1ccc(-c2nnn(CC(=O)N(CCCN3CCOCC3)C(C(=O)NC3CCCC3)c3ccco3)n2)cc1 (centres undefined)	none (no result: PNC inhibitor)
CCSc1nnc(NC(=O)CSc2nnc(CNC(=O)c3ccccc3F)o2)s1	PNC inhibitor -124
Nc1nn(-c2ccccc2)c(N)c1N=Nc1ccccc1	Tau fibril ThT 5µM
CCOC(=O)c1nc(N)c(=O)n(-c2ccccc2)n1	none
CC1Cn2c(C(=O)NCc3ccccc3Cl)cc3cccc(c32)S1 (centres undefined)	none (no result: JMJD2E inh, PNC inhibitor, NPSR antagonist)
Cn1c(=O)n(C)c2cc(N3CCOCC3)c(NS(=O)(=O)c3ccc(Br)cc3)cc21	Tau fibril ThT inconclusive, Tau fibril FP inconclusive (no result: JMJD2E inh, PNC inhibitor, NPSR antagonist)
Cc1cc(C(=O)N/N=C/C=C/c2ccc([N+](=O)[O-])cc2)n[nH]1	Tau fibril ThT 1.8µM (no result: PNC inhibitor)
CCCn1c(-c2ccc(F)cc2)n[nH]c1=S	PNC inhibitor -121
Cc1cc(C)c2c(c1)/C(=N\N=c1\sc3ccccc3n1C)C(=O)N2	Tau fibril ThT 4.5µM (no result: PNC inhibitor)
CCCC1C(C#N)=C(N)Oc2n[nH]c(C(C)(C)C)c21 (centres undefined)	PNC inhibitor -114
Cc1ccccc1C(=O)Nc1ccc(C(=O)OCc2cc(=O)n3c4c(sc3n2)CCCC4)cc1	none (no result: JMJD2E inh, PNC inhibitor, NPSR antagonist)
O=C(c1ccc(Nc2nc3ccccc3n3nnnc23)cc1)N1CCN(c2ccc(F)cc2)CC1	Tau fluor counter inconclusive, Tau fibril ThT inconclusive (no result: JMJD2E inh, PNC inhibitor, NPSR antagonist)
Cc1cc(C)cc(NC(=O)C(=O)NCCc2c[nH]c3ccccc23)c1	Tau fluor counter 16µM[quencher], Tau fibril ThT inconclusive (no result: PNC inhibitor)
CC(C)Sc1nc2sc3c(c2c(=O)n1Cc1ccccc1)CCCC3	none (no result: JMJD2E inh, PNC inhibitor, NPSR antagonist)
CC(=O)c1c[nH]c2ccc(C)cc2c1=O	JMJD2E inh inconclusive, PNC inhibitor -87
c1ccc(OCCN2C3=NCCN3c3ccccc32)cc1	PNC inhibitor -90
CC1=NN(c2ccccc2)C(=O)/C1=C/c1c(O)n(-c2ccc(F)c(Cl)c2)[nH]c1=O	Tau fluor counter inconclusive, Tau fibril ThT 5µM, PNC inhibitor -116, Tau fibril FP inconclusive
O=C(CSc1nnc(CNC(=O)c2c(F)cccc2Cl)o1)Nc1cccc(F)c1	none (no result: JMJD2E inh, PNC inhibitor, NPSR antagonist)
CCN(CC)c1ccc2cc(C(=O)Nc3cccnc3N3CCOCC3)c(=O)oc2c1	none
COc1cc(C(=O)OCc2cc3ccccc3[nH]c2=O)cc(OC)c1OC	PNC inhibitor -100, NPSR antagonist inconclusive
CCOc1ccccc1C(=O)Nc1cc(-c2nc3cccnc3s2)ccc1C	none (no result: JMJD2E inh, PNC inhibitor, NPSR antagonist)
O=C(Nc1cccc(F)c1)c1cccnc1NCCc1ccccc1	Tau fluor counter inconclusive, JMJD2E inh inconclusive, Tau fibril FP 17.8µM
Cc1ccc(C#CC2C=CC(Oc3ccc4c(c3)OCO4)C(CO)O2)c(C)c1 (centres undefined)	none (no result: JMJD2E inh, PNC inhibitor, NPSR antagonist)

Source: PubChem BioAssay (National Center for Advancing Translational Sciences (NCATS))
